Experimental data from PubChem BioAssay AID1794845 (National Center for Advancing Translational Sciences (NCATS), 2023).
The campaign covered roughly 6,900 compounds. Fewer than 10 were called active. The call rests on the fitted dose curve; in most records, active means well fitted curve in the direction sought with a large enough effect; inconclusive means small, poorly fitted or top-dose-only effect, or another doubt; inactive means no such curve, though single readings can be large or run the other way. These entries were drawn from the full list.

target: Metallo-beta-lactamase type 2 (Klebsiella pneumoniae) (UniProt C7C422); test: qHTS to identify inhibitors of the New Delhi Metallo-beta-lactamase (NDM): primary screen against the NCATS Gemini Collection; conditions: NDM-1 enzyme, meropenem hydrolysis, absorbance 300 nm; series mostly up to 38.4 µM; activity % (negative = inhibition): at the top concentration; further: % of control where 0% means no effect
Source text: Assay Submitter (PI): James Inglese Ph.D., Patricia Dranchak Ph.D., Mahesh Aitha Ph.D. Assay Development and Screening Technology Laboratory (ADST) National Center for Advancing Translational Sciences (NCATS), Rockville, MD National Institute of Health (NIH), Bethesda, Maryland The metallo-beta-lactamases (MBL) are a main antibiotic resistance mechanism evolved by bacteria. There is an urgent clinical need for MBL inhibitors to mitigate this growing threat. To support a machine-based learning study, qHTS has been used to experimentally test inhibitors identified by prediction tools.
PROTOCOL TABLE (as described by Inglese et al., 2007) SEQUENCE No. (e.g., 1, 2, 3, etc.); […] (e.g., enzyme, Incubation, Reagent, etc.); VALUE; DESCRIPTION 1; NDM-1; 4 uL of 3 nM enzyme [2 nM final] in 50 mM HEPES (pH 7.0), 1 uM […], 0.01% Tween20; Use BioRaptr to dispense into Aurora black, clear bottom low base 1536-well plates 2; Compounds; 23 nL; Use Pin Tool (Wako) to transfer DMSO control and library compounds in DMSO 3; Incubate; >30 min 4; Reagent; 2 uL of 150 uM meropenem [50 uM final] 5; Incubate; 30 min. 6; Detector; Absorbance at 300 nm (bandwidth = 5 nm, 25 flashes/well) on Tecan Infinity NOTES (numbers refer to sequence above) 1; Column 1 of each plate received assay buffer without enzyme and columns 2-48 received enzyme for a final assay concentration of 2 nM. 2; Control plate contained DMSO in columns 1, 2, 3, and 4. 3; Compound interaction with enzyme. 4; Meropenem substrate was prepared in the same assay buffer as step 1 for a final assay concentration of 50 uM and added to all wells across the assay plates. 5; Substrate interaction with enzyme, plateau phase of kinetics. 6; Default reader settings were applied for absorbance read at 300 nm, bandwidth = 5 nm, 25 flashes/well. References: Inglese J, Shamu CE, Guy RK. 2007. Reporting data from high-throughput screening of small-molecule libraries. Nat Chem Biol. doi:10.1038/nchembio0807-438 Yasgar A, Shinn P, Jadhav A, Auld D, Michael S, Zheng W, Austin CP, Inglese J, Simeonov A. 2008. Compound Management for Quantitative High-Throughput Screening. J Lab Autom 13:79 - 89. doi:10.1016/j.jala.2007.12.004

Metallo-beta-lactamase type 2 (Klebsiella pneumoniae), sequence (C7C422 whole entry, looked up): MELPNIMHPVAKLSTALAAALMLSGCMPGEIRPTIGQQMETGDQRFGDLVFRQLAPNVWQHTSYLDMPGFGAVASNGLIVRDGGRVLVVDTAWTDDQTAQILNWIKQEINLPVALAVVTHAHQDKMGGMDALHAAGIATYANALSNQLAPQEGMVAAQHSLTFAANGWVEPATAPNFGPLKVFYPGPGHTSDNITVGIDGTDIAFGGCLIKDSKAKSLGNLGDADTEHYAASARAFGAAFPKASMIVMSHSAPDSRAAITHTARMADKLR

Activity % (negative = inhibition), inactive:
Cc1cn2nc(C(=O)N3CCC(C(=O)NCc4ccccn4)CC3)cc2c(=O)[nH]1 18.9%
Cn1cc(CN2C[C@H](C(=O)Nc3nccs3)C[C@@H]2c2cccc(C(F)(F)F)c2)cn1 4.37% [at 57.5 µM]
COc1ccc(C(=O)N2CCC[C@H]2c2nc(-c3ccccc3)no2)cc1 5.95%
COc1ccc(NC(=O)c2nc3sccn3c2-c2cccc(OC)c2)cc1 27.7%
C[C@@H]1CN(C(=O)CN2CCN(c3ncccn3)CC2)C[C@@]1(O)C1CCC1 14.1%
Cc1nc(C)c(C(=O)N2CCC(Cc3nc(C4CC4)n[nH]3)CC2)s1 18.2%
Cn1cc(CN2CCN(c3ccc(C#N)cn3)CC2)c(-c2ccccc2)n1 12.2%
CCc1cc(=O)n(CC(=O)N2CCN(c3ccccc3OC)CC2)c(-c2ccccc2)n1 -0.786%
COCCN1C[C@@H]2[C@H](c3ccccc31)[C@@H](CO)[C@@H](c1ccccc1)N2C(=O)COC(C)=O 4.01%
Cc1ccc(CNC(=O)N(C)CC2CCOCC2)cc1 -0.782%
COCC(=O)N1CCC(C2CCN(C(=O)c3ccncc3)CC2)C1 (stereo not given) -0.46%
COc1cccc(CCC(=O)N2CCC3(CC2)N=C(c2ccccc2)NO3)c1 16.3%
CCN1c2cc(C(=O)NCc3cccc(OC)c3)ccc2C(=O)N2CCCCCC21 (stereo not given) -1.41%
c1coc(-c2nnc([C@H]3CCN(Cc4c[nH]c5ccccc45)C3)o2)c1 37.1% [at 57.5 µM]
C[C@@H]1CN(C2(C(=O)NCc3n[nH]c4c3CCC4)Cc3ccccc3C2)C[C@H](C)O1 0.0426%
CCOC(=O)C1c2c(OC)ccc3c2C(=CC(C)(C)CO3)CN1C(=O)C1CC1 (stereo not given) 2.76%
Cc1cccc(-c2nc3ccc(C(=O)NC4CCCCCC4)cc3o2)n1 29% [at 57.5 µM]
O=C1CCN(C(=O)[C@@H]2CCCN2C(=O)Nc2ccccc2)CCCCCCN1 -1.52%
CCc1ccc(NC(=O)Cn2nc3n(c2=O)CCCC3)cc1 -0.266%
COCC1CN(C)CC12CCN(Cc1sccc1C)CC2 (stereo not given) -2.49%
Fc1ccccc1-c1noc(NCCc2ccc(Cl)cc2)n1 14.8%
Nc1nc(CCC(=O)N[C@@H]2[C@@H](Cc3ccccc3)[C@H]3OCC[C@@H]23)cs1 -5.81%
O=C([C@H]1C[C@H](Oc2cccnc2)CN1C(=O)c1ccc2ccccc2n1)N1CCOCC1 27%
O=S(=O)(c1cnc[nH]1)N1CCC(c2nc(CCOCC3CC3)no2)C1 (stereo not given) -2.63%
CCc1ccc(CN2CCN(c3ccc(C(N)=O)cn3)CC2)nc1 17.8%
COCC(=O)N(C1CCOCC1)C1CCN(C(=O)c2cccnc2C)CC1 10.8%
CC(C)CCN1CCC(N2CCN(C(=O)c3ccc(Br)o3)CC2)C1=O (stereo not given) 57%
Cc1cc(C(=O)NC2CCCC2)c2c(C3CCNC3)noc2n1 (stereo not given) 1.69%
CCS(=O)(=O)N1CCC2(CCC2OC)CC1 (stereo not given) 27.6%
Cc1cnc(CC2CCN(S(=O)(=O)c3ccc4c(c3)CCC4)CC2)n1CC1CC1 12.7%
CC1CCCCN1Cc1nnc2cc(-c3nc(-c4ccccc4)no3)ccn12 (stereo not given) 11.3%
COc1ccc(CN2CCc3nc(N4CCN(C)CC4)[nH]c(=O)c3CC2)c(OC)c1OC 2.04%
Cn1nc2n(c1=O)CCN(C1CCSCC1)CC2 2.04%
COc1ccccc1CC(=O)Nc1cccn2nc(C(C)C)nc12 4.57%
O=C(C1CCCN([S+](=O)([O-])c2cccc(C(F)(F)F)c2)C1)N1CCC(c2nc3ncccc3[nH]2)C1 (stereo not given) 3.41%
O=C(COc1cccc(-c2nnc3n2CCCC3)c1)NCc1ccccc1 -4.92%
CCNC(=O)c1c(C)oc2c1CN(Cc1ccc(Br)o1)CC2 6.18%
COc1ccc2c(c1)c(CN1C[C@@H](CO)[C@H](c3nc(C)no3)C1)cn2C 23.1%
Nc1nc(CCC(=O)N[C@@H]2COCC[C@H]2Oc2ccc(CO)cc2)cs1 -3.81%
Cc1cccc2c1O[C@H]1[C@H](CO)CN([S+](=O)([O-])c3cccs3)[C@@H]21 4.48%
Cc1cccc(C(=O)N2CC[C@H]3C(=O)NCCCCCCN(Cc4ccncc4)[C@@H]3C2)c1 1.14%
Fc1ccc2nc(CO[C@H]3CN(C4CCOCC4)C[C@H]3F)[nH]c2c1 3.56% [at 57.5 µM]
O=C(c1ccccc1)N1CCC2(CC(Cc3ccccc3)=NO2)C1 (stereo not given) 9.1% [at 57.5 µM]
CCc1nc2c(c(-c3ccc(O)cc3)n1)CN(Cc1ccc(NC(C)=O)cc1)CC2 13.5%
Cc1ncnc(N2CCN(C(=O)C3CCN(C(=O)C4CC4)CC3)CC2)c1C 7.66%
O=C(CC1CCOCC1)Nc1ccc(N2CCOCC2)cc1 -5.65%
CCNc1ncc(C(=O)N[C@H](C2CCNCC2)C2CC(O)C2)cn1 (stereo not given in full) 21.5%
CCOC(=O)C1(Cc2ccccc2F)CCCN(C(=O)c2ccc3c(c2)OCCO3)C1 (stereo not given) -0.209%
O=C(NC1CC(c2nnc(CO)n2C2CC2)C1)c1ccc2c(c1)CCO2 (stereo not given) -1.33%
Nc1nc(CCCNC(=O)C2CC(=O)N(Cc3ccccn3)C2)cs1 (stereo not given) 5.55%
Fc1ccc(-c2cccc(CN3CC4CCC(C3)N4c3ccc(C(F)(F)F)cc3)c2)c(F)c1 5.91%
CC(=O)Nc1cccc(-c2ncc3c(n2)OCCN(CC2CC2)C3=O)c1 23.9% [at 57.5 µM]
CN(C)CC1(O)CCN(C(=O)Cn2cc(C(=O)C3CC3)c3ccccc32)C1 (stereo not given) 69.4%
Nc1ncccc1CNC(=O)[C@H]1CCC[C@H](O)C1 16.9%
COc1ccc(-c2cc(-c3ccncc3)cn3cncc23)cc1 2.77% [at 57.5 µM]
O=C1NCCOCCCN(S(=O)(=O)c2ccccc2)[C@H]2CCCC[C@@H]12 77.7%
Cc1cc(C(=O)N2CC(N(C(=O)NC(C)C)C3CCOCC3)C2)nn1C -2.63%
Cc1[nH]c2ccccc2c1CC(=O)NCc1ccccc1-n1cncn1 7.08%
COC(=O)N1CCN(Cc2cc(=O)c3cc(F)ccc3[nH]2)CC1 14%
CCCN(C)C(=O)c1c(-c2ccc(F)cc2)noc1[C@H](C)O -10.9% [at 57.5 µM]
O=C(NCc1nc(-c2ncccn2)no1)C1CC2(CCNCC2)CN1 (stereo not given) -0.57%
CC(C)N1CC[C@@H]2[C@H]1C(=O)NC[C@H](CCC(=O)NCc1ccc(F)cc1)N2C 28% [at 57.5 µM]
Cc1cccc(O[C@H]2COCCN(c3nc4ccccc4o3)C2)n1 14.5% [at 57.5 µM]
COc1ccc(NC(=O)C2CCN(C(=O)c3ncn4c3COC(c3ccccc3)C4)CC2)cc1Cl (stereo not given) 24.2%
CC1(NC(=O)C2CC2)CN(Cc2nc(-c3ccccc3OCc3ccccc3)cs2)C1 3.21% [at 57.5 µM]
